# Measured values published in the supplement of paper PMC6522484.
# ± gives the standard deviation of the averaged measurements.
# How the values were obtained:
# DLD1 [1] = assay: cell viability (CellTiter-Glo) relative to plate median (fraction of plate median); higher = more viable cells; conditions: 5 µM; treatment time 24 h; reporter: 7TFP
# Method in brief: (§1)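 Values are well luminescence normalised to the plate median, from either a firefly luciferase or a CellTiterGlo readout on parallel plates. The cells, colorectal cancer lines stably transduced with lentiviral 7TFP or TCF4/Wnt firefly luciferase reporters, were treated with library compounds at a final 5 µM for 24 h. The mean of two independent replicates is listed.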
# HCT116 = assay: as above; conditions: 5 µM; treatment time 24 h; reporter: TCF4/Wnt
# Method in brief: as §1
# SW480 [2] = assay: as above; conditions: 5 µM; treatment time 24 h; reporter: 7TFP
# Method in brief: as §1
# DLD1 [3] = assay: TCF/Wnt firefly luciferase reporter signal relative to plate median (fraction of plate median); higher = higher Wnt reporter signal; conditions: 5 µM; treatment time 24 h; reporter: 7TFP
# Method in brief: as §1
# SW480 [4] = assay: as above; conditions: 5 µM; treatment time 24 h; reporter: 7TFP
# Method in brief: as §1
SMILES,cell viability (DLD1 [1]),cell viability (HCT116),cell viability (SW480 [2]),TCF/Wnt firefly luciferase reporter signal (DLD1 [3]),TCF/Wnt firefly luciferase reporter signal (SW480 [4])
CC(C)[C@H]1CC[C@H](C(=O)N[C@H](Cc2ccccc2)C(=O)O)CC1,0.905 ± 0.0028,0.972 ± 0.0014,0.973 ± 0.067,1.03 ± 0.014,0.983 ± 0.014
C[C@H]1O[C@@H](O[C@H]2[C@@H](O)C[C@H](O[C@H]3[C@@H](O)C[C@H](O[C@H]4CC[C@@]5(C)[C@H](CC[C@@H]6[C@@H]5C[C@@H](O)[C@]5(C)[C@@H](C7=CC(=O)OC7)CC[C@]65O)C4)O[C@@H]3C)O[C@@H]2C)C[C@H](O)[C@@H]1O,0.838 ± 0.068,0.282 ± 0.23,0.855 ± 0.053,0.151 ± 0.15,0.221 ± 0.094
CC(CCC(=O)O)C1CCC2C3CCC4CC(O)CCC4(C)C3C=CC12C (stereo not given),1.03 ± 0.021,0.943 ± 0.12,1.005 ± 0.0071,0.902 ± 0.071,0.964 ± 0.02
COc1ccccc1OCC(O)CN1CCN(CC(=O)Nc2c(C)cccc2C)CC1 (stereo not given),0.977 ± 0.018,0.927 ± 0.018,0.944 ± 0.013,1.04 ± 0.028,0.881 ± 0.0092
CN(C)CCN(Cc1cccs1)c1ccccn1,1.08 ± 0.028,1.04 ± 0.18,1 ± 0.015,1.01 ± 0.056,1.03 ± 0.028
NS(=O)(=O)c1cc(C(=O)O)c(NCc2ccco2)cc1Cl,0.993 ± 0.0099,1.04,1.09 ± 0.042,1.095 ± 0.0071,1.13 ± 0.057
COc1ccc2c(c1)O[C@H]1c3ccc(OC)cc3OC[C@@H]21,0.969 ± 0.044,0.906 ± 0.12,0.979 ± 0.044,0.792 ± 0.025,0.969 ± 0.086
Cc1cc(C2CCCCC2)n(O)c(=O)c1,1.02 ± 0.014,0.454 ± 0.12,1.24 ± 0.18,0.795 ± 0.077,1 ± 0.13
COC(=O)C1=CO[C@@H](O[C@@H]2O[C@H](CO)[C@@H](O)[C@H](O)[C@H]2O)[C@@H]2[C@@H](C)[C@@H](O)C[C@H]12,1.045 ± 0.0071,1.02 ± 0.047,1.06 ± 0.035,1.01 ± 0.016,1.09 ± 0.064
Nc1nc2[nH]cnc2c(=S)[nH]1,0.706 ± 0.016,0.761 ± 0.037,0.828 ± 0.11,0.752 ± 0.033,0.799 ± 0.025
CC(C)(C)NCC(O)COc1cccc2c1CC(O)C(O)C2 (stereo not given),1.05 ± 0.11,0.929 ± 0.015,1.04 ± 0.028,1.02 ± 0.15,0.996 ± 0.063
COc1cc(-c2coc3cc(OC)c(OC)c(OC)c3c2=O)cc(OC)c1OC,1.04 ± 0.08,1.18 ± 0.14,1.07 ± 0.064,1.05 ± 0.1,1.1 ± 0.028
CC(=O)O[C@H]1C[C@@]2(C)[C@@H](C[C@@H](O)[C@H]3[C@@]4(C)CC[C@@H](O)[C@@H](C)[C@@H]4CC[C@@]32C)/C1=C(\CCC=C(C)C)C(=O)O,1.04 ± 0.05,1 ± 0.054,1.04 ± 0.028,1.12 ± 0.05,1.06 ± 0.064
CC(C)C1=CC2=CC[C@@H]3[C@](C)(CCC[C@@]3(C)C(=O)O)[C@H]2CC1,0.967 ± 0.09,0.97 ± 0.013,0.897 ± 0.012,1.1 ± 0.11,0.912 ± 0.09
"COC(=O)[C@@H]1OC(=O)C2OC23[C@@]1(C)CCC1[C@]2(C)C(C[C@H](O)[C@]13C)C(C)(C)[C@H](OC(C)=O)C[C@@H]2OC(C)=O (stereo partly drawn) [7beta-HYDROXY-7-DESACETOXYKHIVORINIC ACID, METHYL ESTER]",1.01 ± 0.095,1.065 ± 0.0071,1.05,1.11 ± 0.18,1.03 ± 0.042
CC(C)=CCc1c(O)cc2oc(C)cc(=O)c2c1O,1 ± 0.036,0.981 ± 0.055,1 ± 0.024,0.869 ± 0.15,0.943 ± 0.095
